Screening data as filed in PubChem.
bovine MsrA act: activates bovine MsrA enzyme; hit rate 0.3% among 360,000; AID 602163; activation, % at 10.6 µM; purified bovine MsrA, absorbance read-out; in the data active = activation above about 7.5%;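 note: 0% = vehicle and 100% = reference activator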
MsrA inh: bovine MsrA inhibition | purified bovine MsrA, absorbance read-out | inhibition, % at 15.5 µM | hit rate 0.75% among 360,000;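 note: 0% = vehicle wells with enzyme and 100% = reference inhibitor wells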
PKA-R2B activ: PKA-R2B complex activation; activation, % at 11.4 µM; PKA-R2B holoenzyme dissociation, Cy5-IP20 fluorescence polarization; R2B truncated from residue 108, S112A mutant; 0% DMSO only, 100% 113 µM cGMP; AID 504700; P22694+P31323; hit rate 0.079% among 340,000;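 active = activation above a cutoff set at the mean over all compounds plus 3 SD, cut at about 18% in these data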;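 note: higher means more holoenzyme dissociation and a rise in polarization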
Target sequence (P31323 whole entry, looked up, other chains not shown, the tested form may be a part): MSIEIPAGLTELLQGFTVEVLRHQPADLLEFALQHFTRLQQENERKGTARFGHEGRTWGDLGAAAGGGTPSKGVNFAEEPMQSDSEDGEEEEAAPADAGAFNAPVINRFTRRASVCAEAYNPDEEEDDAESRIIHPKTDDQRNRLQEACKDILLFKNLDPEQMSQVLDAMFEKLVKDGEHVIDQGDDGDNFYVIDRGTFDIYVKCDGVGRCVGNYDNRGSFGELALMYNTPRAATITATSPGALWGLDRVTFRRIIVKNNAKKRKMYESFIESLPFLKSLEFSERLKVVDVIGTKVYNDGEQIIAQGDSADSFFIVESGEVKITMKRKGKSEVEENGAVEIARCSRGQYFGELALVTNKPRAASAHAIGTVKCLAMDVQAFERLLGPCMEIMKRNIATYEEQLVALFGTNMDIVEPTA
PKA-R1A activ: activates the PKA-R1A holoenzyme complex; P00514+P68181; PKA-R1A dissociation, Cy5-IP20 fluorescence polarization; scaled: DMSO 0%, 113 µM cGMP 100%; activation, % at 11.4 µM; hit rate 0.083% among 340,000; AID 504707;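 active = percent activation above the mean of all tested compounds plus 3 SD, cut at about 19% in these data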;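 note: higher means more PKAc released from R1A so a rise in polarization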
Mot1-301 SUMO: blocks SUMOylation pathway, rescuing yeast Mot1-301 growth | S. cerevisiae Mot1-301 growth rescue, ATP luminescence, 38.5C; percent above DMSO median, 100 means doubled | growth rescue, % at 18.8 µM | hit rate 1% among 320,000;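 active = every valid replicate shows activation above 250% relative to neutral control wells; inactive = the rest, any valid replicate at or below 250%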;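 note: OY570 slx delta 5 strain wells were the positive control but not used for scaling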
MsrA inh confirm: bovine MsrA inhibition, confirmed; inhibition, % at 15.5 µM; shares compounds with MsrA inh; purified bovine MsrA, absorbance read-out; AID 651822; hit rate 41% among 2,300;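 note: coupled to thioredoxin reductase with NADPH and selenocystamine and DMSO as substrate; 0% = vehicle only and 100% = full effect of reference inhibitor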
Active calls of the source: *. A selection: hits, their analogues and other compounds. The true share with any hit is near 2%. Cut-off read from the data, not from the text of the source, unless noted: active = inhibition above about 4.5%; inactive = the rest.

Cc1ccc(C)c(OCC(=O)N/N=C\c2cccn2C)c1 was read as bovine MsrA act -14, MsrA inh 5.1*, PKA-R2B activ 3, PKA-R1A activ 4, Mot1-301 SUMO 3 and MsrA inh confirm 1.
For CCN(CC)CCNC(=O)c1ccc(NCN2C(=O)NC(c3ccccc3)(c3ccccc3)C2=O)cc1 the results were MsrA inh 1.
Screening COc1cc(/C=N/N2C(C)CCCC2C)cc(Br)c1O (stereo not given) returned bovine MsrA act -4, MsrA inh 3, PKA-R2B activ -9, PKA-R1A activ 9 and Mot1-301 SUMO 3.
Screening COC(=O)C1=C(C)N(Cc2cccc(C(F)(F)F)c2)C(=NCc2ccc3c(c2)OCO3)NC1c1ccccc1C(F)(F)F (stereo not given) returned MsrA inh -2.
`O=[N+]([O-])c1ccc(Oc2cccc3cccnc23)c([N+](=O)[O-])c1` gave bovine MsrA act -11, MsrA inh 7.3*, PKA-R2B activ -1, PKA-R1A activ -7, Mot1-301 SUMO 6 and MsrA inh confirm 4.
For Cc1ccc(NC2=C/C(=N/S(=O)(=O)c3cccs3)c3ccccc3C2=O)cc1 the results were bovine MsrA act 4, MsrA inh 14*, PKA-R2B activ -4, PKA-R1A activ 3, Mot1-301 SUMO -12 and MsrA inh confirm 24*.
`O=[N+]([O-])c1cc(/C=N/O)ccc1N1CCCC1` gave bovine MsrA act -4, MsrA inh 3, PKA-R2B activ -10, PKA-R1A activ -12 and Mot1-301 SUMO 1.
COc1cc(/C=N/NC(N)=O)cc([N+](=O)[O-])c1O was read as bovine MsrA act -12, MsrA inh 4.7*, PKA-R2B activ 2, PKA-R1A activ -2, Mot1-301 SUMO 33 and MsrA inh confirm 3.
`COc1ccc(C2=NS(=O)(=O)N(C)C(C(=O)NCc3cccs3)=C2)cc1OC` gave bovine MsrA act -2, MsrA inh 4.7*, PKA-R2B activ 3, PKA-R1A activ -3, Mot1-301 SUMO -3 and MsrA inh confirm 2.
`COc1ccc(/C=C(/C#N)C(=O)Nc2ccccc2C)cc1C(=O)O` gave bovine MsrA act -2, MsrA inh 5.6*, PKA-R2B activ 6, PKA-R1A activ -1, Mot1-301 SUMO 0 and MsrA inh confirm 4.
Screening CCOC(=O)C1=CCN(S(=O)(=O)c2ccccc2Br)C1c1ccc(Cl)cc1 (stereo not given) returned MsrA inh 0.
Screening COc1ccc(NC(=O)/C=C/c2ccco2)cn1 returned bovine MsrA act -6, MsrA inh 4.9*, PKA-R2B activ 13, PKA-R1A activ -3, Mot1-301 SUMO 136 and MsrA inh confirm 2.
Screening C=CCN1[C@@H](CC(C)C)COc2cccc(NCCCN3CCOCC3)c2S1(=O)=O returned MsrA inh 0.
`Cn1c(=O)c2c(nc(N/N=C/c3cccs3)n2C)n(C)c1=O` gave bovine MsrA act -3, MsrA inh 4.9*, PKA-R2B activ -8, PKA-R1A activ 0, Mot1-301 SUMO -13 and MsrA inh confirm 5.7*.
Screening O=C(COC(=O)c1cc(S(=O)(=O)NCc2ccccc2)ccc1O)c1cc2ccccc2o1 returned bovine MsrA act -3, MsrA inh 4.8*, PKA-R2B activ -2, PKA-R1A activ -5, Mot1-301 SUMO -21 and MsrA inh confirm 3.
`Cc1ccc([C@H]2C[C@]34CN(Cc5ccccc5)S(=O)(=O)[C@H]3C[C@H]2O4)cc1` gave MsrA inh -1.
`Cc1c(C(=O)N/N=C/c2cccnc2)sc(N)c1C#N` gave bovine MsrA act -3, MsrA inh 4.7*, PKA-R2B activ -12, PKA-R1A activ 6, Mot1-301 SUMO 160 and MsrA inh confirm 3.
CCOC(=O)C1(Cc2cccc(Cl)c2)CCCN(C(=O)CCSC)C1 (stereo not given) was read as bovine MsrA act -1, MsrA inh -2, PKA-R2B activ -10, PKA-R1A activ 2 and Mot1-301 SUMO -14.
COc1ccc(-c2cc(C(F)(F)F)n3nc(C(=O)O)nc3n2)cc1 was read as bovine MsrA act -5, MsrA inh 5.1*, PKA-R2B activ 5, PKA-R1A activ -8, Mot1-301 SUMO -16 and MsrA inh confirm 4.
For CCOC(=O)C1CCCN(C(=O)c2cc(-c3ccncc3)nc3ccccc23)C1 (stereo not given) the results were bovine MsrA act -2, MsrA inh -1, PKA-R2B activ 1, PKA-R1A activ 0 and Mot1-301 SUMO 79.
For COc1cc(/C=N/NC(=S)Nc2cccc(C(=O)O)c2)cc(OC)c1OC the results were bovine MsrA act -8, MsrA inh 5.1*, PKA-R2B activ -1, PKA-R1A activ -2, Mot1-301 SUMO 15 and MsrA inh confirm 4.
For CC(Nc1nc2ccccc2n2cnnc12)c1ccccc1 (stereo not given) the results were bovine MsrA act -9, MsrA inh 12*, PKA-R2B activ 9, PKA-R1A activ -3, Mot1-301 SUMO 63 and MsrA inh confirm 7.2*.
`COC(=O)c1ccc(N=NN2CCOCC2)cc1` gave bovine MsrA act -4, MsrA inh 6.6*, PKA-R2B activ -1, PKA-R1A activ 2, Mot1-301 SUMO 30 and MsrA inh confirm 2.
`O=C(N/N=C/c1cnc(N2CCOCC2)s1)c1ccccc1` gave bovine MsrA act -7, MsrA inh 5.2*, PKA-R2B activ 1, PKA-R1A activ -3, Mot1-301 SUMO -12 and MsrA inh confirm 5.1*.
Cc1ccccc1C1=NC(C(F)(F)F)(C(F)(F)F)c2c(n(C)c(=O)n(C)c2=O)N1 was read as bovine MsrA act -6, MsrA inh 5.4*, PKA-R2B activ 2, PKA-R1A activ 1, Mot1-301 SUMO 10 and MsrA inh confirm 3.
For O=S1(=O)N[C@@H](Cc2ccccc2)COc2cccc(NCCO)c21 the results were MsrA inh 1.
For O=C(O)c1ccc(/C=C2\SC(=S)N(NC(=O)c3ccccc3[N+](=O)[O-])C2=O)cc1 the results were bovine MsrA act -8, MsrA inh 4.8*, PKA-R2B activ -3, PKA-R1A activ -8, Mot1-301 SUMO 104 and MsrA inh confirm 4.
COc1ccc(N(CC(=O)Nc2ccc(C)c(C)c2)S(=O)(=O)c2c(C)noc2C)cc1 was read as bovine MsrA act -2, MsrA inh 1, PKA-R2B activ -3, PKA-R1A activ -5 and Mot1-301 SUMO 6.
CCOC(=O)[C@@H](NC(=O)/C=C/[C@H]1O[C@@H](n2cc(C)c(=O)[nH]c2=O)C[C@@H]1O)C(C)C was read as bovine MsrA act -1 and MsrA inh 1.
Screening COc1ccc(NC(=S)N2CCN(c3ccccn3)CC2)cc1OC returned bovine MsrA act -1, MsrA inh 2, PKA-R2B activ -6, PKA-R1A activ -12 and Mot1-301 SUMO 3.
`CCSc1nnc2nc(C)cc(C)n12` gave bovine MsrA act -2, MsrA inh -1, PKA-R2B activ -8, PKA-R1A activ 2 and Mot1-301 SUMO 300.
